The source of these data is PubChem BioAssay (NCI).

Assay in all cases: NCI-60 one-dose screen, 48 h (100 = growth as untreated, 0 = no growth, -100 = all killed)
Details in all cases: 10 µM

The test system of test [1] is NCI-H23 lung.
Test [2] relates to NCI-H226 lung.
Test [3] relates to NCI-H322M lung.
Test [4] deals with HOP-62 NSCLC.
Test [5] relates to NCI-H460 lung.
Test [6] deals with NCI-H522 lung.
The subject of test [7] is A549/ATCC NSCLC.
Test [8] has as its system 786-0 renal.
The subject of test [9] is COLO 205 colon.
Test [10] deals with DU-145 prostate.
Test [11] has as its system K-562 leukemia.
The subject of test [12] is MALME-3M melanoma.
Test [13] concerns MDA-MB-231 breast.
For test [14], the system named is RXF 393 renal.
Test [15] relates to SF-268 CNS.
For test [16], the system named is SF-295 CNS.
Test [17] concerns SF-539 CNS.
For test [18], the system named is UACC-257 melanoma.
Test [19] has as its system M14 melanoma.

The panel holds about 83,000 compounds, 20% with a hit somewhere; the sample as a whole holds those more often.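 The test compound was applied at a single concentration to cells in 96-well plates for 48 hours, and percent growth was recorded.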 Values without a mark were called inactive. Calls of active or inactive are those of the source. How the source made its calls: active means growth percent below 10; inactive means the rest.

Turning to `CC1SC(N)=NC1=O` (stereo not given), the growth in [1] is 94.8%; in test [2], 107%; in test [3], 114%; in [4], 79.5%; in test [5], 115%; in [6] it was 97.5%. For the same molecule, the growth in [7] is 102%; in [8] it was 95.3%; in test [9], 138%; in test [10], 117%; in [11], 112%; in test [12] it was 108%. The growth is 112% in test [13]; 120% in test [14]; 110% in [15]; 102% in test [16]; 106% in [17]; 110% in [18]. Also, the growth in test [19] is 103%.

On to `COC(=O)c1ccccc1Br`, for which the growth is 107% in test [1]; 104% in [2]; 95.6% in [3]; 77.9% in [4]; 107% in [5]; 94.2% in test [6]. The growth was 103% in [7]; 97% in test [8]; 116% in test [9]; 102% in test [10]; 111% in test [11]; 98.5% in test [12]. In addition, the growth was 112% in test [13]; 110% in test [14]; 101% in [15]; 95.1% in [16]; 102% in [17]; 114% in test [18]. Besides, the growth in [19] is 88.9%.

As for `c1ccc(CN2COc3c(ccc4c3OCN(Cc3ccccc3)C4)C2)cc1`, the growth is 29.9% in test [1]; -9.91% (active) in test [2]; 32.9% in test [3]; 26.2% in test [4]; 9.51% (active) in test [5]; 30.7% in test [6]. Also, the growth in test [7] is 6.93% (active); in [8] it was -26% (active); in [9] it was 12.7%; in [10], 25.3%; in test [11], 3.62% (active); in [12], 28.4%. For the same molecule, the growth was 1.06% (active) in test [13]; 15.1% in test [15]; 0.773% (active) in test [16]; -21.5% (active) in test [17]; 12.1% in test [18]; -0.269% (active) in test [19].

Turning to `O=C(O)CCCCNC(=O)c1ccccc1`, the growth in [1] is 91%; in test [2] it was 92.3%; in test [3] it was 106%; in test [4] it was 90.8%; in [5], 106%; in test [6] it was 89.4%. Also, the growth in [7] is 98.4%; in test [8], 97.5%; in test [9] it was 108%; in test [10] it was 110%; in [11], 89.3%; in test [12], 110%. In addition, the growth in test [13] was 99.1%; in test [15], 102%; in test [16], 95.1%; in test [17], 99.8%; in [18], 107%; in test [19] it was 98.8%.

On to `O=C(CCl)N1CCN(C/C=C/c2ccccc2)CC1`, for which the growth was 101% in [1]; 79.8% in [2]; 109% in [3]; 97.2% in [4]; 98.1% in test [5]; -80.4% (active) in test [6]. The growth in test [7] was 108%; in test [8] it was 101%; in test [9], 108%; in test [10], 110%; in test [11], 88.1%; in test [12], 83%. The growth is 100% in test [13]; 86.4% in test [14]; 87.7% in test [15]; 105% in test [16]; 104% in [17]; 85.8% in test [18]. Further, the growth in [19] is 90.1%.

Take `CCCCC(=O)c1ccc(OC)cc1`: the growth in test [1] was 99.7%; in [2], 99.7%; in test [3], 111%; in [4] it was 112%; in test [5] it was 104%; in test [6] it was 91.2%. Besides, the growth in [7] was 97.4%; in test [8] it was 96.2%; in test [9] it was 118%; in test [10] it was 104%; in test [11], 105%; in test [12] it was 94%. In addition, the growth in test [13] was 109%; in [15], 107%; in [16] it was 92%; in test [17], 110%; in test [18] it was 91.2%; in test [19], 99.4%.

Regarding `CCCCC1C(=O)N(c2ccccc2)N(c2ccccc2)C1=O`, the growth in test [1] was 109%; in [2], 95.8%; in test [3], 99.9%; in [4], 99.3%; in test [5], 114%; in [6] it was 102%. Moreover, the growth in test [7] was 106%; in test [8] it was 98.5%; in test [9], 106%; in test [10], 113%; in test [11] it was 99.1%; in [12] it was 97.1%. The growth in test [13] is 103%; in test [14] it was 116%; in test [15], 107%; in [16], 110%; in test [18], 105%; in [19] it was 98.9%.

Consider `C[C@@H](c1ccccc1)[C@@H](C(=O)O)c1ccccc1`, for which the growth in [1] was 100%; in [2] it was 98.8%; in test [3], 97.5%; in [4] it was 99.7%; in [5] it was 104%; in [6], 99.9%. Besides, the growth is 101% in [7]; 99.5% in [8]; 107% in test [9]; 114% in test [10]; 110% in test [11]; 110% in [13]. The growth in test [15] was 106%; in test [16], 98.6%; in test [17], 96.5%; in test [18], 98.8%; in [19], 101%.

Turning to `CSC[C@H](NC(=O)COc1cccc2cnccc12)C(=O)NC(Cc1ccccc1)C(O)C(=O)N1CSC[C@H]1C(=O)NC(C)(C)C` (stereo not given in full), the growth in [1] was 106%; in [2], 105%; in [3] it was 95.7%; in test [4] it was 110%; in test [5], 125%; in test [6], 72.3%. The growth in [7] is 110%; in test [8] it was 80.3%; in test [9] it was 106%; in [10] it was 98.9%; in test [11] it was 107%; in test [12], 105%. The growth is 93.8% in [13]; 100% in test [14]; 94.4% in test [15]; 97.4% in test [16]; 103% in [17]; 106% in [18]. Further, the growth in test [19] was 99.3%.
